Among the data in ChEMBL document CHEMBL1961873, “Compounds: GSK PKIS; Assays: Nanosyn kinase panel” (2012) are inhibition values, retold here.

In experiment [1] the target is Tyrosine-protein kinase SYK (Homo sapiens) (UniProt P43405). To be noted: at 1 µM.
For experiment [2], the target named is T1, Tyrosine-protein kinase Tec (Homo sapiens) (UniProt P42680).
T1 sequence (whole entry): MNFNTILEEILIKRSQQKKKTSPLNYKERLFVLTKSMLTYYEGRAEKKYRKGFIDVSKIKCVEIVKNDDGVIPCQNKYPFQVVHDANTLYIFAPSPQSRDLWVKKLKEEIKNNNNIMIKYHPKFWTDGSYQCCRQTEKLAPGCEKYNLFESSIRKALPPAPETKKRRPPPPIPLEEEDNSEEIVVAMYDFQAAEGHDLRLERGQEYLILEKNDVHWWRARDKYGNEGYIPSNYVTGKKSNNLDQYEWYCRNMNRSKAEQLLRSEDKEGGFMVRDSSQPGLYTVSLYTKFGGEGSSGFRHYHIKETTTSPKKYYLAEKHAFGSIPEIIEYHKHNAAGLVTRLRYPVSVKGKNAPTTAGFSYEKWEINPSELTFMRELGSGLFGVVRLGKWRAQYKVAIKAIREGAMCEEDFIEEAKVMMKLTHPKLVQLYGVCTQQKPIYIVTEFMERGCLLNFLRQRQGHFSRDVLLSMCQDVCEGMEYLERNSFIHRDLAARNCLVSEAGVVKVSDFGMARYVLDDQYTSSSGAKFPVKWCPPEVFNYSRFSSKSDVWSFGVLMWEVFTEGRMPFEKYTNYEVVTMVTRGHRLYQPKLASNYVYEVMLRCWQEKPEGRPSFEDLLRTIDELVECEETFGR
To be noted: at 0.1 µM.

Experiment [3] concerns the target T1, Tyrosine-protein kinase Tec (Homo sapiens). To be noted: at 1 µM.
Experiment [4] addresses Angiopoietin-1 receptor (Homo sapiens) (UniProt Q02763). To be noted: at 0.1 µM.
The target is the same in experiment [5]. The note with it: at 1 µM.
In experiment [6] the target is T2, Non-receptor tyrosine-protein kinase TNK1 (Homo sapiens) (UniProt Q13470).
T2 sequence (whole entry): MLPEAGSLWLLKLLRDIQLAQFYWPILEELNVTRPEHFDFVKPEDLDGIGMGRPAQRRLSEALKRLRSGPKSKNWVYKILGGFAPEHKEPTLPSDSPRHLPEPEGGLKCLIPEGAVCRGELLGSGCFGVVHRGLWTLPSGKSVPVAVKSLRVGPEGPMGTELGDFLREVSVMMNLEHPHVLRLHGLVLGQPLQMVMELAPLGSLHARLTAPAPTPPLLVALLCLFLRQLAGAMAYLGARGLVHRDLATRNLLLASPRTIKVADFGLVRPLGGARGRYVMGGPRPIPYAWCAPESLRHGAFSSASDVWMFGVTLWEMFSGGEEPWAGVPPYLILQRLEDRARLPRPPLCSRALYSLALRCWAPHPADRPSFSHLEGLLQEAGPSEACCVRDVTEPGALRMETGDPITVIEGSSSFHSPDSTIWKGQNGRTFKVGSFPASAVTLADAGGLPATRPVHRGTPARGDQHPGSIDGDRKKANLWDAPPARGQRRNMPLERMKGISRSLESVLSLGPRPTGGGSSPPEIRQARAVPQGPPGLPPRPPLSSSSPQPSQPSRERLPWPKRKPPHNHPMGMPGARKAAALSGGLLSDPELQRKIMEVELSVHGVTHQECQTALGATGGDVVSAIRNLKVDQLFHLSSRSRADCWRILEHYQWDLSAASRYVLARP
The note with it: at 0.1 µM.

Experiment [7] has as its target T2, Non-receptor tyrosine-protein kinase TNK1 (Homo sapiens). To be noted: at 1 µM.
Experiment [8] concerns the target Activated CDC42 kinase 1 (Homo sapiens) (UniProt Q07912). The note with it: at 0.1 µM.
For experiment [9] the target is unchanged. To be noted: at 1 µM.
Experiment [10] deals with High affinity nerve growth factor receptor (Homo sapiens) (UniProt P04629). The note with it: at 0.1 µM.
Experiment [11] shares this target. The note with it: at 1 µM.
The target in experiment [12] is BDNF/NT-3 growth factors receptor (Homo sapiens) (UniProt Q16620). The note with it: at 0.1 µM.
The target is the same in experiment [13]. The note with it: at 1 µM.
The target in experiment [14] is NT-3 growth factor receptor (Homo sapiens) (UniProt Q16288). To be noted: at 0.1 µM.
The target is the same in experiment [15]. To be noted: at 1 µM.
The target of experiment [16] is T3, Tyrosine-protein kinase TXK (Homo sapiens) (UniProt P42681).
T3 sequence (whole entry): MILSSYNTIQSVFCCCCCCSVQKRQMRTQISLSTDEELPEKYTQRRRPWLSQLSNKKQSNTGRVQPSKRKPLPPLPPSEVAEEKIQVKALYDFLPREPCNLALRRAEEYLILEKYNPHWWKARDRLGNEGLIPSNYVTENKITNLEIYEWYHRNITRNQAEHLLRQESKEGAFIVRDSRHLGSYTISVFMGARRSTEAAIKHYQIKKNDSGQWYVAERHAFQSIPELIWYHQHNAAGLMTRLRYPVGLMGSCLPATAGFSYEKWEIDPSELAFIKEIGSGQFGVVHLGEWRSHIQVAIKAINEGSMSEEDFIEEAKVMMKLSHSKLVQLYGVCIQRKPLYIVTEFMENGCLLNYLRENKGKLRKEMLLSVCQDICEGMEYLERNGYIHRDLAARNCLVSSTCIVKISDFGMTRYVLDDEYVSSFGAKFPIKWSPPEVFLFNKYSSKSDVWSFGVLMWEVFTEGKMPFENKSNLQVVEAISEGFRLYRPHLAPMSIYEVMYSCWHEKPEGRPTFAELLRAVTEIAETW
The note with it: at 0.1 µM.

The target of experiment [17] is T3, Tyrosine-protein kinase TXK (Homo sapiens). The note with it: at 1 µM.
In experiment [18] the target is Non-receptor tyrosine-protein kinase TYK2 (Homo sapiens) (UniProt P29597). The note with it: at 0.1 µM.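 Note: each value is a mean of the inhibition readings.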
Experiment [19] addresses T4, Dual specificity protein kinase TTK (Homo sapiens) (UniProt P33981).
T4 sequence (whole entry): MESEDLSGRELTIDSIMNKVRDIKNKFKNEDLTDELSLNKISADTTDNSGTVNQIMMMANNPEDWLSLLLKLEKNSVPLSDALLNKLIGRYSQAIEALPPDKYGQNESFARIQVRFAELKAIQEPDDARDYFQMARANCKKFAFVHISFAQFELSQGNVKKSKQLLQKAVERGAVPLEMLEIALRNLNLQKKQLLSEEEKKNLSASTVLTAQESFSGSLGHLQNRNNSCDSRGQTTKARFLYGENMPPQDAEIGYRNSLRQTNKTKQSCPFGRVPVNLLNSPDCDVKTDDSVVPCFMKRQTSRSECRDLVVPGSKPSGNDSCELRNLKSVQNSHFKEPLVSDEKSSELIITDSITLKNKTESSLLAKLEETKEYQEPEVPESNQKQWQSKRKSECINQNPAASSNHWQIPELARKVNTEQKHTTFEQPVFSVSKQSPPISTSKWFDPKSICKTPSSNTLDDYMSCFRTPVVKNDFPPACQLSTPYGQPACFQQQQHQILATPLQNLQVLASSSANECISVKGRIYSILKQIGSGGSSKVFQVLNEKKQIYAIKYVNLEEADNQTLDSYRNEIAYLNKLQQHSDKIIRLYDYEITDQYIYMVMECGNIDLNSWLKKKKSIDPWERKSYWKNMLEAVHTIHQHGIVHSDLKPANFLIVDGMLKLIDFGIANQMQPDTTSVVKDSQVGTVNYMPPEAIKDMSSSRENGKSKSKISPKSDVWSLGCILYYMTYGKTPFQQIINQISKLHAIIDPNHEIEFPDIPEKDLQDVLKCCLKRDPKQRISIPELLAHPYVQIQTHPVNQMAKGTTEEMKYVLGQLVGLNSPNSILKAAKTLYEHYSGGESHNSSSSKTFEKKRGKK
The note with it: at 1 µM.

Experiment [20] deals with T5, Aurora kinase A (Homo sapiens) (UniProt O14965).
T5 sequence (whole entry): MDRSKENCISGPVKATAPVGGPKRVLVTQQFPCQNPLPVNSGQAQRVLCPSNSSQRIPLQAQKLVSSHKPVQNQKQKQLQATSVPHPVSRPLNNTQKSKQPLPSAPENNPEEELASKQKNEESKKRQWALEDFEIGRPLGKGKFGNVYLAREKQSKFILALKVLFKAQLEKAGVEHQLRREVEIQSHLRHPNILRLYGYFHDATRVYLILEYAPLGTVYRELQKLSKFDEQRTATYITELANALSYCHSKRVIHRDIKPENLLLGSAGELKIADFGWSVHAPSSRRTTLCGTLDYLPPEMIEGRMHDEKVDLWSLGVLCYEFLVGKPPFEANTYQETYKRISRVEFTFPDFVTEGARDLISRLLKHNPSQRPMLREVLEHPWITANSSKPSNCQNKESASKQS
The note with it: at 0.1 µM.

NT-3 growth factor receptor (Homo sapiens), sequence (Q16288 32-839 limits assumed): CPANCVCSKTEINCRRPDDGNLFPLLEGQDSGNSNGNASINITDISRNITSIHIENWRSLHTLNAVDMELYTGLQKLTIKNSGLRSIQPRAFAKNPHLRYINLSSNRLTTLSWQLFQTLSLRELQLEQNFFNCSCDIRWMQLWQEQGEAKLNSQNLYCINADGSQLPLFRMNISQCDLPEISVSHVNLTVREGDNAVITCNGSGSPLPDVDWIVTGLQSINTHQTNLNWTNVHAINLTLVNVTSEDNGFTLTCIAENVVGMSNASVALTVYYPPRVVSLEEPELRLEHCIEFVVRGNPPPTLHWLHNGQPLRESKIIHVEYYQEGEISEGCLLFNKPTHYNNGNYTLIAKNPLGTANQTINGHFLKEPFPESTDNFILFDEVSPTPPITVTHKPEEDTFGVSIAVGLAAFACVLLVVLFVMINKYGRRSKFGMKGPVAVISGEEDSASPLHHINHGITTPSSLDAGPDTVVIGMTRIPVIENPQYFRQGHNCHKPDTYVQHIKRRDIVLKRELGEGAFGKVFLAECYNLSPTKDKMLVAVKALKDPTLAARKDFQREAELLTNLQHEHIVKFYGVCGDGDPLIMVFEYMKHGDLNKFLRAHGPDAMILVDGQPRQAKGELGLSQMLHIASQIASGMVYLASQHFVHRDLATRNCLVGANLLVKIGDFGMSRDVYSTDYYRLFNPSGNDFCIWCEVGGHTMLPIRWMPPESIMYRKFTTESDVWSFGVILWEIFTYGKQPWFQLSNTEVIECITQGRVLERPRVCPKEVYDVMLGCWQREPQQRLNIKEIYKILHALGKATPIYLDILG
Angiopoietin-1 receptor (Homo sapiens), sequence (Q02763 whole entry): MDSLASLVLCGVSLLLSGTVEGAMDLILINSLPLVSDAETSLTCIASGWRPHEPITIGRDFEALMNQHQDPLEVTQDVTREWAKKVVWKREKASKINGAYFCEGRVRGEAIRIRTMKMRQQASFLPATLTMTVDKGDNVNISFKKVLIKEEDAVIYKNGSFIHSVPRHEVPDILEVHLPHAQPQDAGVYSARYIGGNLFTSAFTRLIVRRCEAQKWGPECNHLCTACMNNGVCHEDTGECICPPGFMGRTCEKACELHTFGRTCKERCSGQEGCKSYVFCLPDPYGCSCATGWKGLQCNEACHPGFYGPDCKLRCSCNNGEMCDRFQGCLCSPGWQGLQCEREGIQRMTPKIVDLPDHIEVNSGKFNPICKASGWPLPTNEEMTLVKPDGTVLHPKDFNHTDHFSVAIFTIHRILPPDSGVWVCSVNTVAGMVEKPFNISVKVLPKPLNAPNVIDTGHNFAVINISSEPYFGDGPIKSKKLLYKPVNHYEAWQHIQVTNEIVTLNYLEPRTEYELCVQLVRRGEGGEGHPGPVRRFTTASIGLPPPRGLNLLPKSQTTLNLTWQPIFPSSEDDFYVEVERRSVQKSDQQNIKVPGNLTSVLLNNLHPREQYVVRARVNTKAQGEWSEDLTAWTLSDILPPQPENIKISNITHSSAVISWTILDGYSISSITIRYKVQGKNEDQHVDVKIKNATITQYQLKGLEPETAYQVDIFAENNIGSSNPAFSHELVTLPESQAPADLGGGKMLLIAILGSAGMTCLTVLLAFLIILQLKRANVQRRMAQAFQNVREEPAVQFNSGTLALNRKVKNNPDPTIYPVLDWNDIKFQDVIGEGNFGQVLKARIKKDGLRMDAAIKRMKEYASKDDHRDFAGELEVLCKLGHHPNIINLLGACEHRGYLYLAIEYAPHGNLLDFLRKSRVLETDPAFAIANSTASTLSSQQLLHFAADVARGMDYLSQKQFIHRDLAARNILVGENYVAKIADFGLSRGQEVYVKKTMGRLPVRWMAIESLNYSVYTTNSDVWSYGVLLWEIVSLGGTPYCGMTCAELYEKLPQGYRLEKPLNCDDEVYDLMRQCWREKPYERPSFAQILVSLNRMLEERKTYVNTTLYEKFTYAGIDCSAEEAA
High affinity nerve growth factor receptor (Homo sapiens), sequence (P04629 33-796 limits assumed): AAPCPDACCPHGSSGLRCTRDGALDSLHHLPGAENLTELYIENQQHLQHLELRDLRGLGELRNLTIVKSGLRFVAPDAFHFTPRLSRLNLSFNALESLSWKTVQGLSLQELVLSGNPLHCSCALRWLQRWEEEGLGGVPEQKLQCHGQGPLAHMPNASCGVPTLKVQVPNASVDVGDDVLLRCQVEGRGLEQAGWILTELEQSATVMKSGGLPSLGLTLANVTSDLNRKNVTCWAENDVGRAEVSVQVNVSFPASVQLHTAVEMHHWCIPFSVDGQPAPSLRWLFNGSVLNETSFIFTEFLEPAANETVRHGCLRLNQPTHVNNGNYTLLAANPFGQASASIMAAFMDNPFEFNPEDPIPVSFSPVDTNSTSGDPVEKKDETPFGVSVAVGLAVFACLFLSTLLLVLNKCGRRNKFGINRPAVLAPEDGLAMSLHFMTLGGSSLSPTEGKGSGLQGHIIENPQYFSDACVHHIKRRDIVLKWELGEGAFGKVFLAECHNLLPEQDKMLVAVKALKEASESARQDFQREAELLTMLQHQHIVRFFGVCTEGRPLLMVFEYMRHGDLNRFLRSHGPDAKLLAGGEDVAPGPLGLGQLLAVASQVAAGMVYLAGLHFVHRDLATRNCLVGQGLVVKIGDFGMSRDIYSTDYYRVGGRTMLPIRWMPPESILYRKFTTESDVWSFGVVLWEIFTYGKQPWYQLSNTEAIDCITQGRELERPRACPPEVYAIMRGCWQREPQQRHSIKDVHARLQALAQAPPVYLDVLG
BDNF/NT-3 growth factors receptor (Homo sapiens), sequence (Q16620 32-822 limits assumed): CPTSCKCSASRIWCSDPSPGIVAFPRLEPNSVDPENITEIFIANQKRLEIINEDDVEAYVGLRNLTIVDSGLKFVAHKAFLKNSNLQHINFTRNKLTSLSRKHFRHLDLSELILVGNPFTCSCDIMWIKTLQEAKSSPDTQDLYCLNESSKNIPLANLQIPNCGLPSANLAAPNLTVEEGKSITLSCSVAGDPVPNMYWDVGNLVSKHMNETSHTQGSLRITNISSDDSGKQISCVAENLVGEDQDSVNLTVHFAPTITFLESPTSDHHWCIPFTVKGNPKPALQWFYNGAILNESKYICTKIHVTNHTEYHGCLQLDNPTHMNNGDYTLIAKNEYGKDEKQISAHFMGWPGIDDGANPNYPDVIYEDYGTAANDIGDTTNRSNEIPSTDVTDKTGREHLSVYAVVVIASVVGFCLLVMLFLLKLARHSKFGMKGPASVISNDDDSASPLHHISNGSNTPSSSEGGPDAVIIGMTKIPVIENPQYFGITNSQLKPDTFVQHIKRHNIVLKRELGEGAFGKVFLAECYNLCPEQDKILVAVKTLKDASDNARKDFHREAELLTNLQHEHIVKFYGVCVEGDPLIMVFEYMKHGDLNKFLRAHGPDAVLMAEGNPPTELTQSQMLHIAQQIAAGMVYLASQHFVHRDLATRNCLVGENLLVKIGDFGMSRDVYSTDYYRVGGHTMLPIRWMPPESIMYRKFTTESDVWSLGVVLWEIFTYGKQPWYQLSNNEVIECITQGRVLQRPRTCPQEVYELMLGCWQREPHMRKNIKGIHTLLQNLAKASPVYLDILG
Activated CDC42 kinase 1 (Homo sapiens), sequence (Q07912 whole entry, looked up): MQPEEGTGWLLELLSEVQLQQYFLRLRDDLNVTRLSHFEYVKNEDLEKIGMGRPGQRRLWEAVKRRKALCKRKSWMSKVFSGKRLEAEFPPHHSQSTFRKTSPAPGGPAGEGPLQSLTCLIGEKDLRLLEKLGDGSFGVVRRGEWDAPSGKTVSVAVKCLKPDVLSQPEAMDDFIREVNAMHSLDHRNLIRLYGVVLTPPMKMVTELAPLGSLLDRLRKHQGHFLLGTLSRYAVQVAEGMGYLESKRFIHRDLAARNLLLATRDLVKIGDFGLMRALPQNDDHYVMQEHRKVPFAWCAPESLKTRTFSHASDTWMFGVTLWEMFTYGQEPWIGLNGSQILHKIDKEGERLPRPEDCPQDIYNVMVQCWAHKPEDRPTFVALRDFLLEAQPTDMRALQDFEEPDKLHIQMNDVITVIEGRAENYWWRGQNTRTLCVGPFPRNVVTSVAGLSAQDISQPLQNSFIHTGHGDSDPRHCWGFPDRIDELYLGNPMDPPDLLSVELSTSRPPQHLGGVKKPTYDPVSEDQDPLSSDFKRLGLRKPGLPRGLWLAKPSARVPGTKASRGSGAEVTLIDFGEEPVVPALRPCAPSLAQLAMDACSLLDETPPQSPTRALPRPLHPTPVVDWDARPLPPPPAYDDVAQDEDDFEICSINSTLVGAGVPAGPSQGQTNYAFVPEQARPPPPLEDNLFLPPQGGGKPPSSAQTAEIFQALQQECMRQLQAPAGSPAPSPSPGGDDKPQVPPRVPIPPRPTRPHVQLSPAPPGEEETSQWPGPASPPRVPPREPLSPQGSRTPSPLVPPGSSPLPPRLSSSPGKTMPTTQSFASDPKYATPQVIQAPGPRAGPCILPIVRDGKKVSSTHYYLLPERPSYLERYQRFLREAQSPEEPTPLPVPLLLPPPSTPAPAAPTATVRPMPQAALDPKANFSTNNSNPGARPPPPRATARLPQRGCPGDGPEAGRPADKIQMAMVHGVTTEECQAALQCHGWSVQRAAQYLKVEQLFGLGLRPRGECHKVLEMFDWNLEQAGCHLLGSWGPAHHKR

As to `CCn1c(-c2nonc2N)nc2c(C#CC(C)(C)O)nc(O[C@@H](CN)c3ccccc3)cc21`, the inhibition is 0.56% in experiment [1]; 0.79% in experiment [2]; 5.82% in experiment [3]; 2.63% in experiment [4]; 11.4% in experiment [5]; -3.17% in experiment [6]. In addition, the inhibition in [7] was -3.26%; in experiment [8], -0.88%; in [9], -1.74%; in experiment [10], -3.19%; in [11], 0.16%; in experiment [12], -1.86%. Moreover, the inhibition was 1.16% in [13]; -1.62% in [14]; 0.7% in experiment [15]; 2.06% in [16]; 2.31% in [17]; 2.96% in experiment [18]. Moreover, the inhibition amounted to 8.72% in experiment [19] and 0.22% in experiment [20].
Consider `COc1cccc(-n2ncc3c(N/N=C/c4ccncc4)ncnc32)c1`, for which the inhibition is 9.95% in experiment [1]; 6.13% in [2]; 17.2% in experiment [3]; 6.02% in experiment [4]; 37.5% in experiment [5]; 10.1% in experiment [6]. For the same compound, the inhibition was found to be 52.3% in experiment [7]; 2.06% in [8]; 9.3% in [9]; 3.46% in experiment [10]; 12.8% in [11]; 7.74% in experiment [12]. In addition, the inhibition in [13] was 37.6%; in experiment [14], 8.44%; in experiment [15], 36.9%; in experiment [16] it was 4.8%; in experiment [17], 18.6%; in experiment [18], -2.74%. For the same compound, the figures for the inhibition in [19] and in experiment [20] were 18.5% and 12.1%, respectively.
On to `CCn1c(-c2nonc2N)nc2c(C#CCN)ncc(OCCCN)c21`, for which the inhibition was -0.1% in experiment [1]; -2.6% in experiment [2]; -1.5% in experiment [3]; 0.84% in experiment [4]; -0.39% in experiment [5]; 2.24% in [6]. Further, the inhibition in experiment [7] was 10.6%; in experiment [8], -0.12%; in [9], 0.81%; in experiment [10] it was -3.88%; in experiment [11], -4.23%; in [12], -0.67%. For the same compound, the inhibition in [13] is -1.3%; in experiment [14] it was 0.15%; in experiment [15], 2.14%; in [16], -1.46%; in experiment [17], -3.71%; in experiment [18], 5.99%. In addition, the inhibition was -3.71% in experiment [19] and -1.21% in experiment [20].
